For part of these data: Entries with a potency or affinity are not part of this list. Active and inactive are the calls of the source. Unless noted, how the calls were made is not given here.
Legend:
[1] = antimalarial activity against Dd2 strain (AID 2302;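 active means growth inhibition above 50% at the single 2 µM test dose, taken to imply half-maximal potency below 2 µM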;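 further: 0% = DMSO untreated growth and 100% = chloroquine plus artemisinin killed control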); conditions: P. falciparum Dd2 in RBCs, LDH growth readout, 72 h; at 2 µM; hits give high values
[2] = human hepatoma cell viability loss – ATP luminescence, cytotoxicity control for P. falciparum antimalarial project, primary screen (AID 2303;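 active means inhibition above 50%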;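 further: 0% = DMSO wells and 100% = digitonin-killed cells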); conditions: HepG2 viability, 24-48 h, at 10 µM, hits give high values
[3] = biological target: L-lactate dehydrogenase (Plasmodium falciparum (isolate CDC / Honduras)) (UniProt Q27743); experiment: PfLDH activity inhibition – cell lysate, 3D7 strain, counter-screen for P. falciparum growth inhibition project (AID 2304);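 further: 0% = vehicle and 100% = reference inhibitor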; conditions: P. falciparum 3D7 crude extract, LDH APAD/NBT absorbance; at 2 µM; hits give high values
Sequence of L-lactate dehydrogenase (Plasmodium falciparum (isolate CDC / Honduras)) (Q27743 whole entry, looked up): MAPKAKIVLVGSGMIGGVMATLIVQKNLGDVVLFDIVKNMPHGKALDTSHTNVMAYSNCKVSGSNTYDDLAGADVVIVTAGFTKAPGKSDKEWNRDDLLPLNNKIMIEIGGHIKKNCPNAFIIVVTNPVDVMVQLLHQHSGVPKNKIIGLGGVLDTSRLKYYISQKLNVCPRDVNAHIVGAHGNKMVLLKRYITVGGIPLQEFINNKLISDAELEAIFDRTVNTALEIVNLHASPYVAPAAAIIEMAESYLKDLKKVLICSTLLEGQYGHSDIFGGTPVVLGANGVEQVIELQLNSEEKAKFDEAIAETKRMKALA

[4] = inhibition of 3D7 malaria parasite growth – strain 3D7 (AID 2306);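 further: 0% = DMSO wells and 100% = chloroquine plus artemisinin control wells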; conditions: P. falciparum 3D7 erythrocytic growth, LDH absorbance, 72 h; at 2 µM; hits give high values
[5] = biological target: Calcium-dependent protein kinase 1 (Plasmodium falciparum (isolate 3D7)) (UniProt P62344); experiment: PfCDPK1 kinase inhibitors, biochemical, TCAMS library (AID 1159585; cut-off not given, nearly all actives have IC50 up to about 0.98 µM;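 further: inhibitors leave more ATP so luminescence rises with inhibition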); conditions: recombinant PfCDPK1, Kinase-Glo ATP depletion luminescence
Sequence of Calcium-dependent protein kinase 1 (Plasmodium falciparum (isolate 3D7)) (P62344 whole entry, looked up): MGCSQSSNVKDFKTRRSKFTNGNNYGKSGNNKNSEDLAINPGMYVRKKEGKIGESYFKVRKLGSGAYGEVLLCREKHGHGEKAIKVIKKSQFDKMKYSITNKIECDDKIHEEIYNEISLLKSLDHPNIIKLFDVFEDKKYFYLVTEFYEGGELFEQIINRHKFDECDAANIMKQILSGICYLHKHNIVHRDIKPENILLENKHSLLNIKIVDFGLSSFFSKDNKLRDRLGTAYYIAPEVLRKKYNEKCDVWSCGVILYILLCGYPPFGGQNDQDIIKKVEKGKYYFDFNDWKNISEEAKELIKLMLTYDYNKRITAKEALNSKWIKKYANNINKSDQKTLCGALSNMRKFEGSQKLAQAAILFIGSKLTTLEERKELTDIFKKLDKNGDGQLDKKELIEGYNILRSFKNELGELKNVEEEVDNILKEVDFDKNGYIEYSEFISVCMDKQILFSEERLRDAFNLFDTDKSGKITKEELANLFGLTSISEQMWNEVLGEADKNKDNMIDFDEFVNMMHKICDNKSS

[6] = biological target: Plasmodium falciparum protein kinase 6 (PK6, PF3D7_1337100) (UniProt Q8IDW1); experiment: PfPK6 kinase inhibitors, biochemical, TCAMS library (AID 1159586); conditions: recombinant PfPK6, Kinase-Glo ATP depletion luminescence
Sequence of Plasmodium falciparum protein kinase 6 (PK6, PF3D7_1337100) (Q8IDW1 1-305): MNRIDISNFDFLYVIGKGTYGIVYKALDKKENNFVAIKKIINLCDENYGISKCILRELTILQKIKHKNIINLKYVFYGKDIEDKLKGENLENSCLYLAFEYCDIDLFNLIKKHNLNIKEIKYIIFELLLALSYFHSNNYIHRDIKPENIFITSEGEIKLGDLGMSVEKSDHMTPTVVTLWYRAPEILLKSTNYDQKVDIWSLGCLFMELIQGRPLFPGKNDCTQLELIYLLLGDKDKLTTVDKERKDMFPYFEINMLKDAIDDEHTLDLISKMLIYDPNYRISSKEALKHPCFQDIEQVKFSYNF

[7] = biological target: Protein kinase 7 (PK7), Plasmodium falciparum 3D7 (PF3D7_0213400) (UniProt Q7YTF7); experiment: inhibition of Plasmodium PK7 catalytic activity – biochemical, TCAMS antimalarial set, Kinase-Glo luminescence (AID 1159587); conditions: recombinant PfPK7, Kinase-Glo ATP depletion luminescence
Sequence of Protein kinase 7 (PK7), Plasmodium falciparum 3D7 (PF3D7_0213400) (Q7YTF7 1-343): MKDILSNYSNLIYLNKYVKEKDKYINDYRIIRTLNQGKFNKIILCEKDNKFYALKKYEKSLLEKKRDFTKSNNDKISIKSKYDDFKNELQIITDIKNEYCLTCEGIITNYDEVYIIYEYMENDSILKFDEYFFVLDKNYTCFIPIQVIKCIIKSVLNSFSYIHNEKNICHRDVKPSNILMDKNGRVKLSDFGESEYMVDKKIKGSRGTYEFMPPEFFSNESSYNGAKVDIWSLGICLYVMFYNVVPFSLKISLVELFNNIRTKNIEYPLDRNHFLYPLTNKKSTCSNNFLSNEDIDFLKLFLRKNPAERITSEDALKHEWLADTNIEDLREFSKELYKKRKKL

[8] = biological target: Calcium-dependent protein kinase 4 (Plasmodium falciparum (isolate 3D7)) (UniProt Q8IBS5); experiment: PfCDPK4 kinase inhibitors, biochemical, TCAMS library (AID 1159588; cut-off not given, nearly all actives have IC50 up to about 0.91 µM); conditions: recombinant PfCDPK4, Kinase-Glo ATP depletion luminescence
Sequence of Calcium-dependent protein kinase 4 (Plasmodium falciparum (isolate 3D7)) (Q8IBS5 whole entry, looked up): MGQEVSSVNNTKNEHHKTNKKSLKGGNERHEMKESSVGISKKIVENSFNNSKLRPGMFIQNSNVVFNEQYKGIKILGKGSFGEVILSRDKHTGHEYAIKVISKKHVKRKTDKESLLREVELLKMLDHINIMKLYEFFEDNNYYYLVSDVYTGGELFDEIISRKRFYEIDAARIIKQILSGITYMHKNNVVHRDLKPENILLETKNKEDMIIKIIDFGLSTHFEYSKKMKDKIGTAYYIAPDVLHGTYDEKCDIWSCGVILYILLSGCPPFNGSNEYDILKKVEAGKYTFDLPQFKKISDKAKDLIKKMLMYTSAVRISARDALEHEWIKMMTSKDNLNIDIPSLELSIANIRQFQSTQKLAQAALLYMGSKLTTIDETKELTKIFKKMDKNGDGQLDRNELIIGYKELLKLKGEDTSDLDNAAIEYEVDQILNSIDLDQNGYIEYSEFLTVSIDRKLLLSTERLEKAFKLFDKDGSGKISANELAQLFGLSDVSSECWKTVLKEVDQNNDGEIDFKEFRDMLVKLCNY

| SMILES | growth inhibition [1] | inhibition [2] | inhibition [3] | growth inhibition [4] | outcome [5] | outcome [6] | outcome [7] | outcome [8] |
| --- | --- | --- | --- | --- | --- | --- | --- | --- |
| COc1cc2ccccc2cc1CNCCCCCCNCc1cc2ccccc2cc1OC | 24% (inactive) | 98% (active) | 6% (inactive) | 101% (active) | inactive | inactive | inactive | inactive |
| COc1ccc(C(=O)Nc2cc(Br)c3c(c2)CNCC3)cc1Br | 8% (inactive) | 25% (inactive) | 7% (inactive) | 97% (active) | inactive | inactive | inactive | inactive |
| CN(C)C(CNC(=O)c1cc(-c2ccncc2)c(-c2cc3ccccc3[nH]2)o1)c1ccccc1 (configuration not stated) | 62% (active) | 3% (inactive) | -2% (inactive) | 96% (active) | inactive | inactive | inactive | inactive |
| O=c1cc(NCCCNCc2cn(S(=O)(=O)c3ccccc3)c3ccccc23)[nH]c2ccccc12 | 29% (inactive) | 17% (inactive) | -2% (inactive) | 91% (active) | inactive | inactive | inactive | inactive |
| N#Cc1ccc(CN2CCC(Oc3ccc(NC(=O)c4ccsc4)cc3Cl)C2)cc1 (configuration not stated) | 79% (active) | 29% (inactive) | -2% (inactive) | 88% (active) | inactive | inactive | inactive | inactive |
| COc1cc(C(=O)N2CCN(C(C)C)CC2)ccc1CN(C)CCCCN1CCN(c2cccc(Cl)c2Cl)CC1 | 98% (active) | 79% (active) | 6% (inactive) | 101% (active) | inactive | inactive | inactive | inactive |
| Cc1cc(-c2cccc(CNC3CCCC3)c2)ccc1S(=O)(=O)NCCN1CCCC1 | 7% (inactive) | 38% (inactive) | 2% (inactive) | 81% (active) | inactive | inactive | inactive | inactive |
| N#Cc1ccc(N(CCOC(=O)c2ccccc2)Cc2ccccc2C(F)(F)F)cc1C(F)(F)F | 67% (active) | 6% (inactive) | -1% (inactive) | 92% (active) | inactive | inactive | inactive | inactive |
| CNC(=O)C(NC(=O)c1ccccc1C(=O)OC)c1ccccc1 (configuration not stated) | 2% (inactive) | 4% (inactive) | 3% (inactive) | 96% (active) | inactive | inactive | inactive | inactive |
| O=C(Nc1cccc(-c2cccc(-c3nc4ccc(C(F)(F)F)cc4[nH]3)c2)c1)c1cnc[nH]1 | 100% (active) | 14% (inactive) | 2% (inactive) | 101% (active) | inactive | inactive | inactive | inactive |
| COc1ccc(NC(=O)/C=C/c2ccccc2Cl)cc1OCCN1CCC(N2CCCCC2)CC1 | 49% (inactive) | 3% (inactive) | 1% (inactive) | 101% (active) | inactive | inactive | inactive | inactive |
| COc1ccc(CNCc2ccccc2)cc1-c1ccc(S(=O)(=O)NCCN2CCCC2)c(F)c1 | 42% (inactive) | 29% (inactive) | 5% (inactive) | 87% (active) | inactive | inactive | inactive | inactive |
| O=C(Nc1ccc(C(=O)N2CCN(CCN3CCN(c4cccc(C(F)(F)F)c4)CC3)CC2)cc1)c1cc(Cl)cc(Cl)c1 | 19% (inactive) | 23% (inactive) | 3% (inactive) | 100% (active) | inactive | inactive | inactive | inactive |
| Oc1ccc(CCNc2nc(NCCCOc3cccc(CN4CCCCC4)c3Cl)nc(N3CCNCC3)n2)cc1 | 22% (inactive) | 26% (inactive) | 5% (inactive) | 102% (active) | inactive | inactive | inactive | inactive |
| O=C(c1ccc(-c2cccc(-c3nc4ccc(C(F)(F)F)cc4[nH]3)c2)cc1)N1CCCCC1CN1CCC(O)C1 (configuration not stated) | 98% (active) | 29% (inactive) | -11% (inactive) | 100% (active) | inactive | inactive | inactive | inactive |
| Cc1cc(CN2CCC(C(=O)Nc3ccc(-c4nc5ccccc5[nH]4)cc3)CC2)oc1C | 9% (inactive) | -7% (inactive) | -4% (inactive) | 95% (active) | inactive | inactive | inactive | inactive |
| COc1cc2nc(NCCCO)nc(Nc3ccc(Oc4ccccc4)cc3)c2cc1OC | 101% (active) | 24% (inactive) | 0% (inactive) | 101% (active) | inactive | inactive | inactive | inactive |
| CC(C)CCN(Cc1cncn1Cc1cccc(Cl)c1)C(=O)c1cncc(-c2ccccc2)c1 | -1% (inactive) | 9% (inactive) | -2% (inactive) | 99% (active) | inactive | inactive | inactive | inactive |
| COc1ccc(CCNC(=O)c2ccccc2O)cc1-c1ccc(C(C)(C)C)cc1 | 96% (active) | 25% (inactive) | 0% (inactive) | 95% (active) | inactive | inactive | inactive | inactive |
| CCN(CC)CCN(Cc1ccc(-c2ccc(C(F)(F)F)cc2)cc1)C(=O)Cn1c(CCc2cc(F)cc(F)c2)nc(=O)c2ccccc21 | 80% (active) | 30% (inactive) | 2% (inactive) | 91% (active) | inactive | inactive | inactive | inactive |

| SMILES | growth inhibition [1] | inhibition [2] | inhibition [3] | growth inhibition [4] | outcome [5] | outcome [6] | outcome [7] | outcome [8] |
| --- | --- | --- | --- | --- | --- | --- | --- | --- |
| FC(F)(F)c1ccc2nc(-c3ccc(-c4cccc(CNCCN5CCNCC5)c4)s3)[nH]c2c1 | 39% (inactive) | 22% (inactive) | 5% (inactive) | 91% (active) | inactive | inactive | inactive | inactive |
| Cc1cccc(Nc2nc(C)cc(N3CCCN(CC4CCCCC4)CC3)n2)c1 | 21% (inactive) | 20% (inactive) | -2% (inactive) | 83% (active) | inactive | inactive | inactive | inactive |
| CC(=O)Nc1ccc(C(=O)N2CCN(c3ccnc4cc(Cl)ccc34)CC2)cc1 | 43% (inactive) | 2% (inactive) | -5% (inactive) | 93% (active) | inactive | inactive | inactive | inactive |
| Cc1cc(-c2ccc(NC(=O)N3CCc4cc(Br)c(N5CCN(C)CC5)cc43)cc2)cc(C)n1 | 4% (inactive) | 29% (inactive) | -2% (inactive) | 92% (active) | inactive | inactive | inactive | inactive |
| O=C(N[C@@H](CC1CCCCC1)C(=O)NCCc1ccc(Cl)c(Cl)c1)c1ccc(O)c(-c2ccc(Cl)c(Cl)c2)c1 | 99% (active) | -11% (inactive) | -2% (inactive) | 100% (active) | inactive | inactive | inactive | inactive |
| O=C(Nc1cccc(C(F)(F)F)c1)Nc1cc(F)c(F)cc1Cl | 98% (active) | -1% (inactive) | 5% (inactive) | 83% (active) | inactive | inactive | inactive | inactive |
| CCNc1cc(C(=O)N[C@@H](Cc2ccccc2)[C@H](O)CNC(C)CC(C)C)c(F)c(N2CCCCS2(=O)=O)c1 (some centres not stated) | 66% (active) | 6% (inactive) | 4% (inactive) | 95% (active) | inactive | inactive | inactive | inactive |
| Cc1cc(N[C@@H](Cc2ccccc2)C(=O)NCc2cccc(F)c2)nc(NCCc2ccc(F)cc2)n1 | 69% (active) | 0% (inactive) | -2% (inactive) | 99% (active) | inactive | inactive | inactive | inactive |
| CCn1ncc2c(N3CCCC3=O)cc(C(=O)N[C@@H](Cc3ccccc3)[C@H](O)CNC(C)(C)c3cccc(OC)c3)cc21 | 97% (active) | 6% (inactive) | 0% (inactive) | 98% (active) | inactive | inactive | inactive | inactive |
| CNc1ccc(CNCc2ccc(-c3ccc(-c4nc5ccc(C(F)(F)F)cc5[nH]4)s3)cc2)cc1 | 97% (active) | 44% (inactive) | -2% (inactive) | 102% (active) | inactive | inactive | inactive | inactive |
| CC(C)c1sc(N2CCN(C)CC2)nc1C(=O)NCCc1cccc(Cl)c1 | 15% (inactive) | 9% (inactive) | -1% (inactive) | 91% (active) | inactive | inactive | inactive | inactive |
| COc1cc2nc(-c3ccccc3)nc(N3CCN(CC(=O)N4CCCC4)CC3)c2cc1OC | 70% (active) | 7% (inactive) | -1% (inactive) | 84% (active) | inactive | inactive | inactive | inactive |
| O=C1CCCN1CCCNCc1cccc(-c2ccc(-c3nc4ccc(C(F)(F)F)cc4[nH]3)cc2)c1 | 96% (active) | 15% (inactive) | -3% (inactive) | 101% (active) | inactive | inactive | inactive | inactive |
| Cc1cc(C)c(S(=O)(=O)N2CCCCC(c3cccc(C(F)(F)F)c3)=N2)c(C)c1 | 95% (active) | -1% (inactive) | -2% (inactive) | 94% (active) | inactive | inactive | inactive | inactive |
| CN1CCN(c2ccnc3cc4c(cc23)N(Cc2ccccc2)CC4)CC1 | 27% (inactive) | -2% (inactive) | -3% (inactive) | 94% (active) | inactive | inactive | inactive | inactive |
| C=CCOc1ccc(CNC2CCN(Cc3ccccc3)CC2)cc1Br | 8% (inactive) | 9% (inactive) | -2% (inactive) | 92% (active) | inactive | inactive | inactive | inactive |
| CCCC(C)N(Cc1ccc(C(C)(C)C)cc1)C(=O)c1ccc(OC)cc1 (configuration not stated) | 98% (active) | 7% (inactive) | -2% (inactive) | 100% (active) | inactive | inactive | inactive | inactive |
| Cc1ccc2c(c1)c(C1CCN(C(=O)c3ccc([N+](=O)[O-])o3)CC1)cn2C | 76% (active) | -6% (inactive) | -1% (inactive) | 97% (active) | inactive | inactive | inactive | inactive |
| O=C(NC1CCN(Cc2ccccc2)CC1)c1csc2nc(-c3ccc(Cl)cc3)cn12 | 14% (inactive) | 19% (inactive) | -10% (inactive) | 98% (active) | inactive | inactive | inactive | inactive |

Source: PubChem BioAssay
